A selection: hits, their analogues and other compounds. The true share with any hit is near 4.8%.
ssDAF12 agonist: S. stercoralis DAF-12 nuclear receptor activators, primary screen, cell-based, luminescence, HEK293, GRIP1 co-expression, lit1-tk-luc | Nuclear hormone receptor DAF-12 (Strongyloides stercoralis) | HEK293 ssDAF-12/GRIP1 lit1-tk-luc reporter; % of 3 µM dafachronic acid response | activation, % at 6.8 µM | hit rate 1% among 370,000 | AID 652126, 2013;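 active = activation above the mean over all tested compounds plus 3 SD, cut at about 0.9% in these data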;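 note: 0% = DMSO-only wells and 100% = 3 µM delta7-dafachronic acid wells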
hgDAF12 agonist: H. glycines DAF-12 receptor agonists, primary screen, cell-based, luminescence, HEK293, GAL4 fusion, UAS-luciferase. Nuclear hormone receptor DAF-12 (Heterodera glycines), GAL4 fusion. HEK293 GAL4-hgDAF12 UAS-luciferase reporter, agonist luminescence; normalized to butyrate control. activation, % at 6.8 µM. hit rate 1.8% among 370,000;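 active = activation above a cutoff set at the mean of all screened compounds plus 3 SD, cut at about 10% in these data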;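 note: 0% = DMSO wells and 100% = sodium butyrate wells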
DAX1 inh-1: DAX1 (NR0B1) inhibitors on StAR promoter, primary screen, cell-based, luminescence, SF-1 (NR5A1), full-length DAX-1 | AID 652010, 2013 | hit rate 1.1% among 370,000 | inhibition, % at 6.8 µM | HEK293T StAR-luciferase reporter, SF-1/DAX-1 repression relief;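 active = inhibition above the mean over all tested compounds plus 3 SD, cut at about 3.6% in these data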;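 note: 0% = DAX-1 cells with DMSO and 100% = cells lacking DAX-1 with DMSO; higher inhibition means more luminescence from relief of DAX-1 repression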
DAX1 inh-2: DAX1 (NR0B1) inhibitors, primary screen, cell-based, HEK293, Gal4-DAX1, luciferase luminescence; inhibition, % at 6.75 µM; HEK293 Gal4-DAX1 luciferase reporter; Nuclear receptor subfamily 0 group B member 1 (Homo sapiens), P51843; AID 504766, 2011; hit rate 0.99% among 340,000;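 active = inhibition above the mean over all tested compounds plus 3 SD, cut at about 4.2% in these data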;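 note: 0% = DAX1-transfected cells with DMSO and 100% = empty-vector control cells with DMSO; inhibition shows as a rise in luminescence from relieved DAX1 repression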
Target sequence (P51843 207-470 limits assumed): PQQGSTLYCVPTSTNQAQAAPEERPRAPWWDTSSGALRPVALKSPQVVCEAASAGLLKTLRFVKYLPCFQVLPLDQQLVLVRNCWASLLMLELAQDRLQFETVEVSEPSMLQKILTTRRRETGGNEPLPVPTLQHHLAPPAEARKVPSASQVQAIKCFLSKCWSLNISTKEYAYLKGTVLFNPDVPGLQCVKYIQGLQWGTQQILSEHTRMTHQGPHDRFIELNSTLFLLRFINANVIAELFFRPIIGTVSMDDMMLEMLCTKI
hcDAF-12 act: H. contortus DAF-12 nuclear receptor activators, primary screen, cell-based, luminescence, HEK293, lit1-tk-luc reporter | activation, % at 6.8 µM | HEK293 hcDAF-12 lit1-tk-luc reporter; 0% DMSO, 100% Δ7-dafachronic acid | AID 652067, 2013 | hit rate 1.4% among 370,000;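 active = activation above the mean of all tested compounds plus 3 SD, cut at about 5.5% in these data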;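 note: 100% = response to 3 µM Δ7-dafachronic acid high control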
SMARCA2 activ: SMARCA2 (BRM) function activators, primary screen, cell-based, luminescence, high throughput; hit rate 1% among 370,000; AID 652017, 2013; activation, % at 9.1 µM; MG213 cells, MMTV-luciferase reporter, dexamethasone, overnight; in the data active = activation above about 7.8%;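 note: 0% = vehicle wells and 100% = reference activator wells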
LXRb hcDAF ctr: LXR agonists, Gal4 luciferase reporter, confirmation, counter-screen for hcDAF-12 agonist project, cell-based, luminescence, HEK293, H. contortus campaign. shares compounds with hcDAF-12 act. AID 743027, 2013. 3,400 tested, under 10 active. HEK293 Gal4-LXR tk-luc reporter, 24 h; normalized: DMSO 0%, positive control 100%. activation, % at 6.8 µM;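 active = mean percent activation of the reporter above a cutoff set as the average over tested compounds plus their standard deviation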
hcDAF12 conf: H. contortus DAF-12 receptor agonists, confirmation, cell-based, luminescence, HEK293, lit1-tk-luc, triplicate. shares compounds with hcDAF-12 act. HEK293 hcDAF-12 lit1-tk-luc reporter; % of Δ7-dafachronic acid response. activation, % at 6.8 µM. hit rate 61% among 3,400. AID 743032, 2013;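 active = mean activation across triplicate tests above the threshold derived from the earlier primary screen, cut at about 5.5% in these data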;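 note: 0% = DMSO only wells and 100% = 3 µM Δ7-dafachronic acid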
* = called active by the depositor; · = no result shown.

SMILES	ssDAF12 agonist	hgDAF12 agonist	DAX1 inh-1	DAX1 inh-2	hcDAF-12 act	SMARCA2 activ	LXRb hcDAF ctr	hcDAF12 conf
C#CCCC(=O)Nc1sc2c(c1-c1nc3ccccc3s1)CCN(C(C)C)C2	0	8	·	·	9.7*	·	0	2
O=c1nc2s/c(=C\c3ccc(-c4ccccc4[N+](=O)[O-])o3)c(=O)n2nc1-c1ccccc1	0	3	0	0	6.9*	-1	0	3
C(=N\Nc1nc2ccccc2s1)/c1ccccn1	-3	-14	-3	·	-5	-8	·	·
Cc1ccc(NCc2nc3ccccc3n2C)cc1C	1.7*	13*	3	3	13*	6	1	8.2*
O=C(COc1ccc(Br)cc1)NCc1cn2ccccc2n1	0	5	0	-1	-2	-2	·	·
COc1ccc(NCc2nc3ccccc3n2C)cc1	2.4*	12*	2	5.6*	10.0*	3	1	12*
CCOCCCNC(=O)c1cc2c(=O)n3cccc(C)c3nc2s1	0	1	0	0	12*	2	0	3
Oc1ccc(O)c(Cc2nc3ccccc3s2)c1	-1	-2	-2	-1	1	-2	·	·
CCSc1nnc(NC(=O)c2ccco2)s1	-1	4	1	0	0	6	·	·
CNC(=S)Nc1ccc([N+](=O)[O-])cc1C	-2	-2	0	0	-2	1	·	·
CC(=O)NCc1ccc(S(=O)(=O)N/N=C/c2ccc(Br)cc2)cc1	0	-1	0	0	9.0*	1	0	2
CCCCCNC(=O)C(C)NS(=O)(=O)c1ccc(OC)cc1 (stereo not given)	-1	0	1	1	-1	0	·	·
COc1ccc(Cl)cc1C(=O)NCC(c1ccco1)N(C)C (stereo not given)	0	2	1	0	7.3*	0	0	4
CC(CC(=O)N1CCc2ccccc21)n1cccn1 (stereo not given)	0	8	3	1	11*	1	0	5.7*
COc1ccc(C(=O)NNC(=O)c2ccccc2[N+](=O)[O-])cc1[N+](=O)[O-]	-2	1	1	0	1	4	·	·
CC(Sc1c[nH]c2ccccc12)C(=O)O (stereo not given)	0	1	1	1	8.5*	-4	0	5
COc1ccc(-c2ccc3c(n2)CCCN3S(=O)(=O)c2ccc(OC)cc2)cc1	-2	0	-1	·	-2	-11	·	·
CCOc1ccccc1CNCCO	-1	-2	0	1	0	-1	·	·
O=S(=O)(Nc1c(O)ccc2ccccc12)c1ccc(F)cc1	1.1*	1	1	3	8.1*	5	0	8.6*
N=c1oc2cc(O)ccc2cc1C(=O)Nc1nc2ccccc2s1	-1	1	1	3	7.2*	-1	2	11*
Cc1[nH]n(C(N)=S)c(=O)c1N=Nc1ccc(S(=O)(=O)N2CCCC2)cc1	-1	3	0	2	-1	-1	·	·
NNC(=O)c1oc2ccccc2c1-n1cccc1	0	2	0	0	-2	0	·	·
CCOC(=O)c1ccc2c(c1)NCc1cccc(OC)c1O2	1.1*	13*	1	1	6.6*	6	1	7.9*
Cn1c(CNc2ccc(O)cc2)nc2ccccc21	0	-1	0	1	0	0	·	·
O=C(O)c1cccnc1SCc1cn2cc(Br)ccc2n1	-1	2	1	1	-1	-2	·	·
SMILES	ssDAF12 agonist	hgDAF12 agonist	DAX1 inh-1	DAX1 inh-2	hcDAF-12 act	SMARCA2 activ	LXRb hcDAF ctr	hcDAF12 conf
Cc1ccc2nc(-c3cc(-c4ccccc4)no3)cn2c1	1	12*	2	-3	8.1*	0	1	4
CCC(C)(C)NC(=O)c1cc(OC)c(OC)cc1[N+](=O)[O-]	-1	0	0	0	0	-2	·	·
Cc1ccsc1/C=N/NC(=O)CNC(=O)c1ccccc1	-1	2	0	0	0	1	·	·
CC1(C)CC(=O)c2ccc(OCc3ccc([N+](=O)[O-])cc3)cc2O1	1.2*	10	2	·	17*	3	1	11*
CC1CCC(C(=O)NC(C(=O)NCCCN2CCOCC2)C(C)C)CC1 (stereo not given)	-2	1	-1	-1	-1	3	·	·
O=C1C(Cl)=C(Nc2ccccc2)C(=O)c2ccccc21	0	3	1	2	7.9*	-4	0	1
O=C(Nc1ccccc1)C(=O)Nc1cccnc1	1	10	3	1	9.3*	4	1	5
Cc1nc2ccc(Cl)cc2c(-c2ccccc2)c1CC(=O)O	-2	-2	0	1	-1	-2	·	·
c1ccc(-n2nnc3c(N4CCOCC4)ncnc32)cc1	0	7	2	-2	7.2*	6	1	6.3*
NNc1nc(-c2ccccc2Cl)nc2sc3c(c12)CCCC3	1	9	2	2	8.3*	3	1	7.7*
Cc1ccc(C(=O)N/C(=C\c2ccco2)C(=O)NCC2CCCO2)cc1C (stereo not given)	-1	2	1	1	1	0	·	·
O=C(Nc1ccccc1C(=O)Nc1nccs1)c1ccccc1	-2	-1	-4	·	0	-2	·	·
COCCCNC(=O)CC(NS(=O)(=O)c1ccc(OC)cc1)c1ccc(OC)cc1 (stereo not given)	0	-2	0	0	-1	-4	·	·

Screening data as filed in PubChem BioAssay.
